Among the data in the antibiotic and cytotoxicity screens of Wong et al. (2023) are cytotoxicity call values, retold here.

Out of some 39,000 compounds screened, about 1,500 (3.8%) were called active. The full list was thinned out, with actives kept by preference.

The test system of the test is HSkMC (human skeletal muscle cells). The test is described as follows: cytotoxicity call (relative viability < 0.9). The note with it: 10 µM.
Regarding `Nc1ccn([C@H]2CC[C@@H](CO)O2)c(=O)n1`, the cytotoxicity call was “inactive”. Next, `O=C(C[C@H]1C[C@@H]2c3cc(NC(=O)Nc4ccc(C(F)(F)F)cc4)ccc3O[C@@H]2[C@@H](CO)O1)NCc1ccc(Cl)cc1`: “inactive”; `O=C(NC1CCCCCCC1)c1ccccc1-c1ccccc1`: “inactive”; `COc1ccc(NC(=O)N(C)C[C@@H]2Oc3ccc(NC(=O)CCCCCC(=O)Nc4ccccc4N)cc3CC(=O)N([C@H](C)CO)C[C@H]2C)cc1`: “inactive”.

In the case of `COCC(=O)Nc1ccc2c(c1)OC[C@@H](C)N(Cc1ccccc1OC)C[C@@H](C)[C@H](OC)CN(C)C2=O`, the cytotoxicity call is “inactive”. With `C[C@@H]1CN([C@@H](C)CO)C(=O)c2cc(NS(=O)(=O)c3cn(C)cn3)ccc2O[C@@H]1CN(C)C(=O)Nc1ccc(F)cc1`, the cytotoxicity call was “inactive”. `CCC(=O)Nc1ccc2c(c1)OC[C@H](C)N(C(=O)CN1CCOCC1)C[C@@H](C)[C@H](OC)CN(C)C2=O`: the cytotoxicity call is “inactive”. For `CC(=O)N1Cc2cc(C(=O)NCc3cc(F)cc(F)c3)nc(-c3cccc(C4=CCCC4)c3)c2[C@H]1CCO` the value was “inactive”; for `Cc1ccc(S(=O)(=O)Nc2ccc3c(c2)CC(=O)N([C@@H](C)CO)C[C@H](C)[C@H](CN(C)Cc2ccc(Cl)c(Cl)c2)O3)cc1`, “active”; for `CCCC(=O)N1CC[C@]2(CC1)CN([C@H](CO)c1c2c2ccc(cc2n1C)OC)C(=O)CN1CCOCC1`, “inactive”. For the compound `Cc1noc(C)c1NC(=O)N(C)C[C@H]1Oc2c(NS(=O)(=O)c3cn(C)cn3)cccc2C(=O)N([C@@H](C)CO)C[C@H]1C`, the cytotoxicity call was “inactive”. For `C[C@H]1CN([C@@H](C)CO)C(=O)c2cccc(NS(C)(=O)=O)c2O[C@@H]1CN(C)S(=O)(=O)c1ccccc1` the value was “inactive”; for `COc1ccc2c3c([nH]c2c1)[C@H](CO)N(C[C@]13CCN(CC1)Cc1ccc(cc1)F)C(=O)Nc1ccc(cc1)F`, “inactive”; for `COCC#Cc1ccc([C@@H]2[C@H]3CN(C(=O)CN4CCOCC4)CC(=O)N3[C@H]2CO)cc1`, “inactive”. Next, `c1cnc2c(SCc3nc4ccccc4s3)cccc2c1`: “active”; `CC(C)[Si](C#CCCCC#N)(O[C@H](c1ccccc1)c1cn(Cc2cccc(Cl)c2)nn1)C(C)C`: “inactive”. Turning to `COc1ccc(NC(=O)Nc2ccc3c(c2)C(=O)N([C@H](C)CO)C[C@H](C)[C@@H](CN(C)Cc2ccc(C(F)(F)F)cc2)OCCCC[C@@H](C)O3)cc1`, the cytotoxicity call was “inactive”. In the case of `COCC#Cc1cnc2c(c1)C(=O)N([C@@H](C)CO)C[C@@H](C)[C@@H](CN(C)C(=O)CN1CCOCC1)O2`, the cytotoxicity call was “inactive”.

Take `COc1cc(OC)c(S(=O)(=O)N(C)Cc2ccccc2)cc1S(=O)(=O)N(C)Cc1ccccc1`: the cytotoxicity call was “inactive”. In the case of `C[C@@H]1CCCCO[C@@H](CN(C)Cc2ccc(C(F)(F)F)cc2)[C@H](C)CN([C@H](C)CO)C(=O)c2cc(NC(=O)Nc3ccccc3)ccc2O1`, the cytotoxicity call was “active”. Next, `c1ccc(Cn2c(-c3ccc(OC[C@H](C4CCNCC4)n4c(-c5ccccc5)nc5ccccc54)cc3)nc3ccccc32)cc1`: “active”. Take `C[C@H]1CN([C@@H](C)CO)C(=O)c2cccc(NC(=O)C3CCOCC3)c2O[C@H]1CN(C)S(=O)(=O)c1cn(C)cn1`: the cytotoxicity call is “inactive”.

For the compound `COc1cc(CO)c(CC(=O)NN)cc1OC`, the cytotoxicity call is “inactive”.

For `C[C@@H]1CCCCO[C@H](CN(C)Cc2ccc(C(F)(F)F)cc2)[C@H](C)CN([C@H](C)CO)C(=O)c2cc(NS(=O)(=O)c3cccs3)ccc2O1`, the cytotoxicity call was “inactive”. Next, `C[C@@H]1CN([C@@H](C)CO)C(=O)c2cccc(NC(=O)Nc3cccc4ccccc34)c2O[C@@H]1CN(C)S(=O)(=O)c1cccs1`: “inactive”; `C[C@H](CO)N1C[C@H](C)[C@@H](CN(C)Cc2ccncc2)OCCCC[C@H](C)Oc2ccc(NC(=O)CCC(F)(F)F)cc2C1=O`: “inactive”; `C[C@@H]1CCCCO[C@H](CN(C)S(C)(=O)=O)[C@@H](C)CN([C@@H](C)CO)C(=O)c2cc(NS(=O)(=O)c3ccc(F)cc3)ccc2O1`: “inactive”. For `C[C@@H]1CCCCO[C@@H](CN(C)S(=O)(=O)c2cccs2)[C@H](C)CN([C@@H](C)CO)C(=O)c2cc(NC(=O)Nc3cccc4ccccc34)ccc2O1` the value was “inactive”. Next, `C[C@H]1CN([C@@H](C)CO)C(=O)c2cccc(NC(=O)Nc3ccc(F)cc3)c2O[C@@H]1CN(C)Cc1ccc(-c2ccccc2)cc1`: “inactive”; `Cc1ccc(S(=O)(=O)Nc2ccc3c(c2)C(=O)N([C@@H](C)CO)C[C@H](C)[C@H](CN(C)C(=O)Nc2ccc(C(F)(F)F)cc2)OCCCC[C@H](C)O3)cc1`: “inactive”.

Turning to `C[C@@H]1CN([C@@H](C)CO)C(=O)Cc2cc(NC(=O)Cc3cn(C)c4ccccc34)ccc2O[C@@H]1CN(C)S(=O)(=O)c1cn(C)cn1`, the cytotoxicity call was “inactive”. As to `C[C@H](CO)N1C[C@H](C)[C@@H](CN(C)S(=O)(=O)c2ccc(F)cc2)Oc2ccc(NC(=O)C3CC3)cc2CC1=O`, the cytotoxicity call was “inactive”.

Regarding `C[C@@H]1CN([C@@H](C)CO)C(=O)c2cc(NC(=O)Cc3cn(C)c4ccccc34)ccc2O[C@@H]1CN(C)Cc1ccc(Cl)c(Cl)c1`, the cytotoxicity call is “active”. For `CC(C)NC(=O)N(C)C[C@@H]1Oc2ccc(NS(=O)(=O)c3ccc(F)cc3)cc2CC(=O)N([C@H](C)CO)C[C@@H]1C`, the cytotoxicity call is “inactive”. For `CC(C)NC(=O)N1Cc2cc(C(=O)NC3Cc4ccccc4C3)nc(-c3cccc(-c4cccnc4)c3)c2[C@@H]1CCO` the value was “active”. For `COc1ccc(CN(C)C[C@H]2OCCCC[C@H](C)Oc3ccc(NC(=O)c4ccccc4)cc3C(=O)N([C@H](C)CO)C[C@@H]2C)cc1` the value was “inactive”; for `C[C@H]1CCCCO[C@@H](CN(C)Cc2ccc(C(=O)O)cc2)[C@@H](C)CN([C@@H](C)CO)C(=O)c2cc(NC(=O)NC3CCCCC3)ccc2O1`, “inactive”; for `Cc1ccc(S(=O)(=O)Nc2ccc3c(c2)C(=O)N([C@@H](C)CO)C[C@H](C)[C@@H](CN(C)Cc2ccncc2)OCCCC[C@H](C)O3)cc1`, “inactive”. Turning to `C[C@H]1CN([C@@H](C)CO)S(=O)(=O)c2ccc(Br)cc2O[C@@H]1CN(C)Cc1cccc(F)c1`, the cytotoxicity call is “inactive”.

Turning to `COc1ccc(NC(=O)N2CCCCN3[C@H](CN(C)C(C)=O)[C@H](c4ccc(C#Cc5ccccc5)cc4)[C@@H]3C2)cc1`, the cytotoxicity call was “active”. For `C[C@H](CO)N1C[C@H](C)[C@H](CN(C)Cc2ccc(C(=O)O)cc2)Oc2ccc(NC(=O)c3ccncc3)cc2C1=O` the value was “inactive”; for `CCS(=O)(=O)NCC[C@H]1CC[C@@H](NS(=O)(=O)c2ccccc2C)[C@@H](CO)O1`, “inactive”. Take `C[C@@H]1CCCCO[C@H](CN(C)Cc2ccc(C(F)(F)F)cc2)[C@H](C)CN([C@@H](C)CO)C(=O)c2cc(NC(=O)Nc3ccc(C(F)(F)F)cc3)ccc2O1`: the cytotoxicity call was “active”.
